High-throughput results as filed in PubChem.
KCNQ2 inh – inhibitors of rat KCNQ2 potassium channel; O88943; CHO-K1 KCNQ2, FluxOR thallium flux, 20 min; hits give low values; B-score at 10 µM; 310,000 compounds, 1.1% hits; AID 2156;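 active means fluorescence ratio B-score at most minus 3 library SDs, with starting brightness B-score within 2 library SDs, cut at about -5.5 in these data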
KCNQ2 pot – potentiators of rat KCNQ2 potassium channel | B-score at 10 µM | CHO-K1 KCNQ2, FluxOR thallium flux fluorescence; hits give high values | O88943 | AID 2239 | 310,000 compounds, 0.54% hits;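 active means fluorescence ratio B-score at least 3 SD of library B-scores, with initial fluorescence B-score within 3 of them, cut at about 5.3 in these data; same plate scores as AID 2156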;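 further: B-score of peak minus minimum over baseline fluorescence ratio after K+ and Tl+ stimulus; positive B-score means potentiation of KCNQ2 with more thallium influx and brighter signal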
Kir21 confirm – confirmation of mouse Kir2.1 potassium channel inhibitors | shares compounds with KCNQ2 pot | Kir2.1-expressing cells, FluxOR thallium flux fluorescence; hits give low values | Tl flux remaining, % of negative control (hits give low values), % at 10 µM | 2,300 compounds, 41% hits | AID 2032;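 active means Primary-screen hit whose thallium flux fell at least 3 control SD below untreated wells in both duplicates, with normal baseline fluorescence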;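 further: 0% = blank wells without stimulus and 100% = stimulated no-compound controls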
HEK293 Tl flux – counter-screen for Kir2.1 inhibitors: effect in parental HEK293 cells; shares compounds with KCNQ2 pot; FluxOR thallium flux fluorescence; 0% = unstimulated blank wells; FluxOR signal as % of negative control (100 = no effect), % at 10 µM; 2,300 compounds, 19% hits;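 active means dye signal at least 3 control SD above or below untreated wells in both duplicates, raw fluorescence within 3, either direction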;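 further: percent is based on the flux ratio of peak minus minimum fluorescence over baseline F0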
CHO-K1 Tl ctr – counter-screen for KCNQ2 potentiators: effect in parental CHO-K1 cells | FluxOR thallium flux fluorescence; zero = vehicle mean+3SD, 100% = vehicle-minus-blank window | activity increase over 3SD of controls, % at 10 µM | 1,200 compounds, 43% hits | shares compounds with KCNQ2 pot;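 active means signal rise of at least 3 SD above the untreated control mean, in both duplicate wells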;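 further: counter screen of KCNQ2 potentiator hits so any rise reflects channel-independent effects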
KCNQ1 sel pot – tests whether KCNQ2 potentiators also act on human KCNQ1. CHO KCNQ1 stable, FluxOR thallium flux fluorescence; beyond 3SD, as % of vehicle-control signal. activation over 3SD threshold, % at 10 µM. AID 2283. 1,200 compounds, 28% hits. shares compounds with KCNQ2 pot;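 active means fluorescence ratio rise of at least 3 SD of vehicle wells above their mean, in both replicate wells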;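 further: 0% = vehicle mean plus 3 SD and 100% = vehicle minus unstimulated blank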
KCNQ2 pot conf – confirmation of rat KCNQ2 potassium channel potentiators; shares compounds with KCNQ2 pot; CHO-KCNQ2 cells, FluxOR thallium flux fluorescence; potentiation, less the hit threshold, % at 10 µM; 1,200 compounds, 68% hits; AID 2287;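 active means fluorescence ratio rising 3 SD or more over the vehicle control mean in both replicates, plus primary screen hit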;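 further: peak minus minimum thallium fluorescence divided by baseline after K/Tl stimulus; 0% = vehicle mean plus 3 SD and 100% = vehicle minus unstimulated blank difference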
Kir2-1 sel – selectivity of KCNQ2 potentiators: effect on mouse Kir2.1; shares compounds with KCNQ2 pot; 1,200 compounds, 2% hits; HEK293 Kir2.1, FluxOR thallium flux fluorescence; activity over 3SD threshold, % at 10 µM;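 active means fluorescence ratio rise of at least 3 SD above the vehicle-control mean, seen in both replicates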;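 further: 0% = vehicle mean plus 3 SD and 100% = vehicle minus no-stimulus blank window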
KCNQ2 W236L MoA – potentiates the retigabine-insensitive rat KCNQ2 W236L mutant channel; shares compounds with KCNQ2 pot; CHO KCNQ2-W236L, automated patch clamp current; current increase over 3SD of negative controls (%), hits give high values, % at 25 µM; 940 compounds, 10% hits; AID 2558;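 active means current increase at least 3 SD of the untreated controls above them in both duplicate recordings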
Starred values were filed as active, the others as inactive; i = inactive; nt = not tested or not shown. An excerpt weighted towards active compounds, which were near 1.6% of everything screened.

SMILES	KCNQ2 inh	KCNQ2 pot	Kir21 confirm	HEK293 Tl flux	others
C=CCNC(=S)Nc1sc2c(c1C(N)=O)CCCC2	i	2.1	nt	nt
CC1CCC(n2c(=S)[nH]c3ccccc3c2=O)CC1 (configuration not stated)	i	11*	i	i	CHO-K1 Tl ctr=-1;KCNQ1 sel pot=83*;KCNQ2 pot conf=27*;Kir2-1 sel=-27;KCNQ2 W236L MoA=i
Cc1cc(C)c2ccc(/C=N/O)nc2c1O	i	12*	i	i	CHO-K1 Tl ctr=147*;KCNQ1 sel pot=12*;KCNQ2 pot conf=-3;Kir2-1 sel=-17;KCNQ2 W236L MoA=i
COc1cc(NC(=O)c2ccccc2Cl)ccc1NC(=O)c1ccco1	i	nt	nt	nt
CC1CCN(C(=S)NC(=O)c2ccc(C(C)(C)C)cc2)CC1	i	7.1*	nt	nt	CHO-K1 Tl ctr=-11;KCNQ1 sel pot=-14;KCNQ2 pot conf=5.8*;Kir2-1 sel=-37;KCNQ2 W236L MoA=i
Cc1cccc(CN2CCc3c([nH]c4ccccc34)C2)c1	i	1.5	43%*	i
CC(C)(C)NC(=O)c1ccc2c(c1)N(CC(=O)N1CCCCC1)C(=O)C(C)(C)O2	i	0.93	nt	nt
Cc1ccc(C(CC(=O)c2ccc(Cl)cc2)C(=O)O)cc1 (configuration not stated)	i	nt	nt	nt
COCCNC(=O)c1ccc2c(c1)ncn2-c1ccc(F)c(F)c1	i	1.1	nt	nt
Cc1cccc(C(CC(=O)NCc2ccco2)c2ccccc2)c1O (configuration not stated)	i	0.02	nt	nt
Cn1c(N)c(C(=O)COC(=O)c2ccc(Cl)nc2)c(=O)n(C)c1=O	i	nt	nt	nt
NC[C@@H]1O[C@H](C23CC4CC(CC(C4)C2)C3)Cc2c1ccc(O)c2O	-5.8*	-5.8	nt	nt
CC(=O)N/C(=C\c1ccccc1)C(=O)OC/C=C/c1ccccc1	i	nt	nt	nt
O=C(O)CNC(=O)c1cccc(C(F)(F)F)c1	i	0.23	nt	nt
Cc1ccc(NC(=O)c2ccoc2C)cc1C	i	3	nt	nt
O=[N+]([O-])c1ccc(NCCNS(=O)(=O)c2ccccc2)c(C(F)(F)F)c1	i	nt	i	i
Cc1ccc(NC(=O)CN2CCN(c3ccccn3)CC2)cc1S(=O)(=O)N(C)C	i	nt	nt	nt
CCC(=O)NC(=S)NNC(=O)c1ccccc1[N+](=O)[O-]	i	nt	nt	nt
Cc1ccc(O)c(CNc2nc3ccccc3n2C(C)C)c1	i	nt	nt	nt
COc1ccc(Nc2nc(NCC3CCCO3)c3ccccc3n2)c(OC)c1 (configuration not stated)	i	nt	30%*	i
Cc1cccc(NC(=O)C2CCN(S(C)(=O)=O)CC2)c1C	i	0.32	nt	nt
CC(=O)Nc1ccc(/C=C/C(=O)c2ccc3c(c2)OCCO3)cc1	i	0.03	nt	nt
Clc1nnc(N/N=C/c2ccccc2)c2ccccc12	i	0.13	nt	nt
NC(=O)Nn1c(CCC(=O)O)ccc1-c1ccc(Cl)cc1	i	0.02	nt	nt
c1ccc(CCn2nnnc2C(c2cccs2)N2CCOCC2)cc1 (configuration not stated)	i	1.1	nt	nt
O=C(CNC(=O)c1ccccc1)OCC(=O)N1N=C(c2ccc(Cl)cc2)CC1c1ccco1 (configuration not stated)	i	nt	nt	nt
Cc1c(NC(=S)NC(=O)c2ccc(Br)o2)c(=O)n(-c2ccccc2)n1C	i	nt	nt	nt
CC(C)n1c(NCc2nc3ccccc3n2C)nc2ccccc21	i	nt	nt	nt
Cc1cc(C)c(S(=O)(=O)/N=C2\C=C(Nc3ccc(C(=O)O)cc3)C(=O)c3ccccc32)c(C)c1	i	7.9*	i	i	CHO-K1 Tl ctr=9.1*;KCNQ1 sel pot=-7;KCNQ2 pot conf=0;Kir2-1 sel=-4;KCNQ2 W236L MoA=i
CCOCCCNC(=O)C(c1ccc(OC)cc1)N(Cc1ccc2c(c1)OCO2)C(=O)CNC(C)=O (configuration not stated)	i	0.77	nt	nt
